The source of these data is the supplement of paper PMC11417369.

Whole data set: some 25,000 sequences, median “ln(normalized median fluorescence intensity)” near 9.3, cut for the highest 2% near 10. What follows is part of a selection rich in the highest values, with near analogues and random picks from the rest.

This assay has as its system PF3D7_0420300 AP2 domain 1 (GST-tagged). In words: gcPBM binding intensity (ln(normalized median fluorescence intensity)); higher = stronger DNA binding. The procedure, abridged: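 Plasmodium falciparum DNA-binding domains carrying a GST tag were expressed in E. coli and applied for 1 h, at about 25 μg on average, to an Agilent 4 × 180k array. The array held primer-extended double-stranded 36-bp intergenic genomic probes together with negative controls, and binding took place in 1× PBS with 1% milk, 0.2 mg/ml BSA, 0.5% salmon testes DNA and 0.03% Triton X-100. An Alexa488 anti-GST antibody detected bound protein, and the array was scanned at 488 nm. Binding intensity is taken as the highest Masliner-normalised natural-log median intensity across replicate spots of either probe orientation.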
With “TACACCAAAAAAAAACGTACAAAATCCCACCCAGAC [XGTACX_site4622]”, the “gcPBM binding intensity (ln)” value worked out at 10.6. With “TTTTTATGTAGAATTTTTTTATTTTTTCAAAATGGA [CACACA_negctrl_site166]” the figure was 8.69. As for “AGTATACGCAGACACACACACACATATATATATATA [CACACA_site1735]”, the “gcPBM binding intensity (ln)” value came to 9.98.

As to “TAAAAGAAAGCACATACACACACAAAAAAAAAAAAG [CACACA_site8159]”, the “gcPBM binding intensity (ln)” value amounted to 10.2. With “AACAAATACGGACACACACACACACTAGAAAAAAAA [CACACA_site4442]”, the “gcPBM binding intensity (ln)” value amounted to 10.2. With “TATAAATATAAATACACACACATATATATTATATAT [CACACA_site4496]” the figure was 9.85.

As to “TAAACACCCATATAAACACACATATAAACACCCATA [CACACA_site5382]”, the “gcPBM binding intensity (ln)” value amounted to 9.84. Next, “AAAGAAAAAAAAAACACACACACACCCATTCAATAT [CACACA_site38]”: 10.2; “TATTTTTCCATATGCACACACACCGTATATATAATA [CACACA_site1127]”: 10. Consider “TTGGCATACAGACACACACACACACCCCCACATATA [CACACA_site590]”, for which the “gcPBM binding intensity (ln)” value is 10.1. Next, “AAGAAAAAAATTTATACAAGAATTTTTTATTATTAA [TGCATGCA_negctrl_site587]”: 8.9.

As to “AAAGAAATGAAATATACACACATACATATATACATA [CACACA_site9335]”, the “gcPBM binding intensity (ln)” value is 9.81. Regarding “AAAAAAAAAAAGAAGGGTACATATTATATATAATAT [XGTACX_site6204]”, the “gcPBM binding intensity (ln)” value was found to be 9.43. Next, “GCTCAATTTTTGGGTACACACAAATGTATAAGAATA [CACACA_site7178]”: 9.22; “TATATACACATATATAAACACACAAAAAAAAAAAAA [CACACA_site8626]”: 9.6. Turning to ATTATATATAATATAGTGCATGTAAAAAATAAAACA, the “gcPBM binding intensity (ln)” value was 9.48. With “AAACCGTGGGAGCACACACACACACGCGCACATATA [CACACA_site6288]”, the “gcPBM binding intensity (ln)” value was determined as 10.1. With “ATAACATATATATATACACACACATATATATATGAA [CACACA_site7983]” the figure was 9.79. On to “ATATATGGGGCGCAGGAAAAGAGTTTTGGAAATAAA [CACACA_negctrl_site1265]”, for which the “gcPBM binding intensity (ln)” value is 9.2. With “TACATATAAAAGTACACACACACACCCATATATATA [CACACA_site941]” the figure was 10.2; with “TATAAATAAAGACACACACACACACCGTATAATTAC [CACACA_site7829]”, 10.2; with “AAAAAAAAAAAAAACACACACACACCCATACACATA [CACACA_site2860]”, 10.1. Next, “TATTTATTAAAACACACACACACACCCACAAAATAA [CACACA_site241]”: 10.1. Consider “AGTGGACTTTTTTTTTTTTTTTTTTTTTTTTTATTA [CACACA_negctrl_site547]”, for which the “gcPBM binding intensity (ln)” value was 9.2. Take “ATTTGGCATAAACACACACACACACCCACCCACATA [CACACA_site8096]”: the “gcPBM binding intensity (ln)” value worked out at 10.4. With “ATACTAAAGAAACACACACACATATATATATAGAAT [CACACA_site100]” the figure was 10.3. Next, “AGAAAAAAACAACATGCACACGCACCCACAAAAAAA [CACACA_site7908]”: 9.71.

“AAAAAAAAAAAAAAAAAAAAAAATATATATATATAT [XGTACX_negctrl_site33]”: the “gcPBM binding intensity (ln)” value was 9.26. With “AAAATTTTTAGTTATACACACAACATAGAAAATATT [CACACA_site328]” the figure was 9.47; with “AAATAAAGGAAATAAAAAGAAACCAATTTCGAATAT [CACACA_negctrl_site953]”, 9.57; with “TATATATATAATATTGCACACAAAATTAAAAGTAAA [CACACA_site7889]”, 9.47.

Take “CAAGCACAGAAACACACACACACACCGACACAGACA [CACACA_site4359]”: the “gcPBM binding intensity (ln)” value was found to be 10.2. “TAAATACAGACATACACACATACACCCACATATATA [CACACA_site547]”: the “gcPBM binding intensity (ln)” value amounted to 9.95. Next, “GTTAATATACATAAACGTACAGAATTATTATGAGTT [XGTACX_site5185]”: 9.13.

As for “TAGATACATAAACACACACACACATACATATATACA [CACACA_site9139]”, the “gcPBM binding intensity (ln)” value came out at 10.3.

Consider “AATACAATTTATAACACACACACAATAATACATATA [CACACA_site1252]”, for which the “gcPBM binding intensity (ln)” value was 10.2. With “ATAAATGACAAATTAACACACATATATTATAGATAT [CACACA_site7770]” the figure was 9.68; with “ATTTATACATATAAACGTACATACATATATAATATT [XGTACX_site2969]”, 9.3; with “AATTTTTATACGGATACACACAAAAAAAAATAAAAA [CACACA_site897]”, 9.53. For the sequence “CACACGCACGGACACACACACAAAAAAAAAAAGAAA [CACACA_site6378]”, the “gcPBM binding intensity (ln)” value was found to be 9.7.

In the case of “GTTTAAAAAAATTATCAACTTTAAAAAGGTAACATT [XGTACX_negctrl_site203]”, the “gcPBM binding intensity (ln)” value was 8.99. Next, “AGCTAATATATCTTATATTCATATAAAAAAATATAT [CACACA_negctrl_site1786]”: 8.94. With “TTTTATATATATTATACACACAAGGAAAAAAAAAAA [CACACA_site3677]” the figure was 9.53; with GACAATTATATGTAGGTGCATATACAAATTTTTTAA, 9.11; with GTAATAAGAATTATAGTGCAATGTAATACATTTATA, 9.23.
